Compounds with a hit are over-represented: about 2.1% of the library has one in this group of screens.
LDHA block: qHTS assay for inhibitors of human lactate dehydrogenase | AID 1347041, 2019 | actives 0.15% (n = 480,000) | activity change, % (values are at about 110 or 230 µM) | purified LDHA, NADH/diaphorase-resazurin fluorescence; active compounds read low; in the data active = activity change below about -30%; inconclusive = mostly about -25% to -30%;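 also: plate controls were DMSO wells for no effect and wells without enzyme for full effect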
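Enzyme activity of human lactate dehydrogenase 5 (2 nM; 0.06 mM NADH, 0.2 mM pyruvate, 5 min, RT) is measured via a resazurin/diaphorase fluorescence readout of residual NADH.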
D2 PAM-1: HTS Assay for Positive Allosteric Modulators of the Human D2 Dopamine Receptor: Primary Screen for Potentiators | D(2) dopamine receptor (Homo sapiens), P14416 | HEK293 T-REx D2, calcium flux, EC20 dopamine potentiation | potentiation, % at 10 µM | actives 0.34% (n = 340,000);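 active = potentiation over 3 SD above the plate norm, cut at about 30% in these data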; also: 0% is about no effect
Target sequence (P14416 whole entry, looked up): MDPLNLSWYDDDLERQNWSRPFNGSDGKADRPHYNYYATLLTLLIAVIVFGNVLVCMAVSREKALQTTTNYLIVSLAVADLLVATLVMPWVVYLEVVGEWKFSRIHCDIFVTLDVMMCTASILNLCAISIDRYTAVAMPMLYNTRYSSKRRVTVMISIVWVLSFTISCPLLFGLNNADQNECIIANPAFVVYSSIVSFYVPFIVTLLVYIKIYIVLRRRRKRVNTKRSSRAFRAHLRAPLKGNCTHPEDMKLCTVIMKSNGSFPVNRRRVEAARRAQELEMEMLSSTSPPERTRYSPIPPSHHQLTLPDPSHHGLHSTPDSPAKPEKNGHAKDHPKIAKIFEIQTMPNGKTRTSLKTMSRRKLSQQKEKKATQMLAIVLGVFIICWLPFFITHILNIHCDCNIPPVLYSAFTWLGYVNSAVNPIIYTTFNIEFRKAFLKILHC
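Calcium flux readout, no-wash dye, 1 read/s. Inducible HEK293 Trex D2 line, overnight 30 C. Compound alone 180 s (agonist flags), then EC20 dopamine, another 180 s to score potentiation.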
D2 ag-1: Beta-Arrestin HTS for Positive Allosteric Modulators of the Human D2 Dopamine Receptor: Agonists. D(2) dopamine receptor (Homo sapiens), P14416. DiscoveRx PathHunter D2 beta-arrestin, luminescence, 90 min; 100% = 57 uM dopamine signal. activation, % (no concentration beside the values). actives 0.084% (n = 360,000); in the data active = activation above about 40%; inconclusive = between about 15% and that limit
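DiscoveRx PathHunter D2 beta-arrestin cells (2,100/well) attached overnight, then compound-stimulated 90 min at 37 C in HBSS/10 mM HEPES/0.1% Tween-20 buffer; beta-galactosidase complementation read by luminescence after 1 h at ambient temperature. Dopamine 57 uM final (EC100) as control.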
D2 antag: HTS Assay for Allosteric Antagonists of the Human D2 Dopamine Receptor: Primary Screen for Antagonists | inhibition, % at 10 µM | D(2) dopamine receptor (Homo sapiens), P14416 | HEK293 TREx D2 cells, calcium flux, dopamine EC80 | actives 2% (n = 340,000); in the data active = inhibition above about 30%; inactive = below that, where a call was filed; also: 0% is about no effect
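Antagonism is scored as inhibition of an EC80 dopamine-evoked calcium signal in a force-coupled, tetracycline-inducible HEK293 T-REx D2 line, with compound present 180 s before agonist.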
D2 ag-2: HTS Assay for Allosteric Agonists of the Human D2 Dopamine Receptor: Primary Screen for Agonists; HEK293 T-REx D2 cells, calcium flux agonist mode; D(2) dopamine receptor (Homo sapiens), P14416; activation, % at 2 µM; actives 0.53% (n = 340,000);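 active = activation over 3 SD above normal in the single-dose calcium agonist read, cut at about 30% in these data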; also: 0% is about no effect
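In this primary screen, compounds producing a positive calcium signal within 180 s of addition to tetracycline-induced, force-coupled HEK293 Trex D2 cells are flagged; cells are dye-loaded with a no-wash calcium kit beforehand.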
D2 PAM-2: Beta-Arrestin HTS for Positive Allosteric Modulators of the Human D2 Dopamine Receptor: Potentiators. AID 624464, 2012. potentiation, % (test concentration not listed). actives 0.23% (n = 360,000). DiscoveRx D2 beta-arrestin cells, luminescence, 90 min; 100% = 57 uM dopamine signal. D(2) dopamine receptor (Homo sapiens), P14416; in the data active = potentiation above about 50%; inconclusive = mostly about 30% to 49%
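D2 cells co-treated with compound plus 50 nM dopamine (EC20) for 90 min at 37 deg C to detect potentiation. Beta-arrestin recruitment was read as enzyme-fragment luminescence after 1 h at ambient temperature. Full response was set by 57 uM dopamine.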
D3 ag: qHTS of D3 Dopamine Receptor Agonist: D3 Dopamine Receptor B-arrestin Agonist Confirmatory Assay. Potency, µM (top dose mostly 76.9 µM), without a hit: top-dose activation, hits mostly activators. shares compounds with D2 ag-2. DiscoveRx D3 beta-arrestin cells, luminescence, 90 min. actives 4% (n = 2,300);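 also: potency is read from the fitted curve at half-maximal effect; 100% = dopamine control response; nearly all actives have a fitted effect of over 70% in size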
D2 ag-3: qHTS of D3 Dopamine Receptor Agonist: D2 Dopamine Receptor B-arrestin Agonist Counterscreen. shares compounds with D2 ag-2. DiscoveRx PathHunter D2 beta-arrestin, luminescence, 90 min; response scale: percent relative to full dopamine signal. actives 5.9% (n = 2,300). Potency, µM (titrated, usually from 76.9 µM), for the others: top-dose activation, actives largely listed as activators. AID 720507, 2013; also: potency is read from the fitted curve at half-maximal effect; % of control where 0% means no effect; nearly all actives have a fitted effect of over 70% in size
* hit, by the source's call; ? = inconclusive; nt = not tested or not shown; ! = a repeat was not active. Unless noted, calls follow the shape of the dose curve; as a rule, active = well fitted activation curve with a large enough effect; inconclusive = small, poorly fitted or top-dose-only effect; inactive = flat fitted curve, though single readings scatter.

SMILES | LDHA block | D2 PAM-1 | D2 ag-1 | D2 antag | D2 ag-2 | D2 PAM-2 | D3 ag | D2 ag-3
FC(F)CN1CCNCC1 | -14 | nt | nt | nt | nt | nt | nt | nt
Cc1[nH]c2ccccc2c1/C=C/[N+](=O)[O-] | 12 | nt | nt | nt | nt | nt | nt | nt
COc1cccc(C(c2nnnn2-c2ccc3c(c2)OCCO3)N2CCC(n3c(=O)[nH]c4ccccc43)CC2)c1OC (stereo unspecified) | -4 | nt | 4 | nt | nt | ? | nt | nt
Fc1ccccc1N1CCN(Cc2c(F)cccc2F)CC1 | ? | -17 | 4 | 21 | 36* | -10 | -2% | 18%
O=C1c2ccccc2-c2c1nc1c([n+]2[O-])CCCC1 | 15 | -6 | -13 | 15 | 29 | -26 | -66% | -21%
CCN(CC)P(=O)(/C=C(\Cl)c1ccccc1)/C=C(\Cl)c1ccccc1 | -4 | 11 | -3 | 17 | 0 | -9 | -15% | 1%
c1ccc(CCCN2CCN(CCOC(c3ccccc3)c3ccccc3)CC2)cc1 | 3 | nt | 3 | nt | nt | -26 | nt | nt
Cc1cc(C)c(NC(=O)c2cn(Cc3ccccc3)nn2)c(C)c1 | 8 | nt | nt | nt | nt | nt | nt | nt
COC(=O)C1=C(c2ccc(-c3ccccc3)c(F)c2)C[C@@H]2CC[C@H]1N2C(=O)NCCOc1ccccc1Cl | -1 | -5 | -3 | -8 | 0 | -16 | -1% | 0%
O=c1[nH]c2ccccc2n1C1CCN(C(c2cc3ccccc3o2)c2nnnn2Cc2ccccc2)CC1 (stereo unspecified) | -7 | nt | 2 | nt | nt | 58* | nt | nt
COc1cc(/C=C(/C)[N+](=O)[O-])cc(OC)c1OC | 3 | nt | nt | nt | nt | nt | nt | nt
COc1ccc(C[C@@H]2c3cc(O)c(OC)cc3CCN2C)cc1O | 1 | -18 | -1 | 52* | 0 | -26 | nt | nt
Cc1ccc(-n2nc(C)c3c2NC(=O)CSC3c2ccsc2)cc1 (stereo unspecified) | 6 | nt | nt | nt | nt | nt | nt | nt
Cc1cc(C(=O)CCl)c(C)[nH]1 | 3 | nt | nt | nt | nt | nt | nt | nt
CCCNC(=O)N1[C@H]2CC[C@@H]1C(C(=O)OC)=C(c1ccc(-c3ccccc3)c(F)c1)C2 | -12 | -6 | -1 | -10 | 1 | -17 | 1% | ?
Cc1cccc(CN2CCN(Cc3ccc(Cl)cc3)CC2)c1 | ? | 11 | -4 | 4 | -1 | -47 | nt | nt
Fc1ccccc1N1CCN(Cc2ccc3c(c2)OCO3)CC1 | -22 | -21 | 42* | 88* | 78* | 11 | ? | ?
Fc1ccc(CNCCc2ccc3c(c2)OCO3)cc1 | -10 | -2 | 1 | -14 | 0 | -32 | nt | nt
O=c1[nH]c2ccccc2n1C1CCN(C(c2ccccc2OC(F)(F)F)c2nnnn2-c2ccc3c(c2)OCCO3)CC1 (stereo unspecified) | -2 | nt | 10 | nt | nt | 61* | nt | nt
c1cncc(CNCCN2CCCC2)c1 | 2 | nt | nt | nt | nt | nt | nt | nt
CCc1ccc(CNCCc2c[nH]c3ccccc23)cc1 | -7 | -16 | -3 | 14 | 7 | -77 | -14% | -1%
Cc1nn(C)c(C)c1C1SCC(=O)Nc2c1c(C)nn2-c1ccccc1 (stereo unspecified) | 4 | nt | nt | nt | nt | nt | nt | nt
CCCCCc1nc2ccccc2c(=O)n1-c1ccc(C)cc1 | -5 | 9 | nt | nt | -1 | nt | nt | nt
Cc1[nH]c2ccc(C34CC5CC(CC(C5)C3)C4)cc2c1CCN | 7 | nt | nt | nt | nt | nt | nt | nt
Cc1ccc(CN(CCc2ccccc2)Cc2ccccc2)o1 | 3 | nt | nt | nt | nt | nt | nt | nt
SMILES | LDHA block | D2 PAM-1 | D2 ag-1 | D2 antag | D2 ag-2 | D2 PAM-2 | D3 ag | D2 ag-3
CC(C)Sc1nnc([C@@H](N)Cc2c[nH]c3ccccc23)o1 | 0 | 6 | -4 | 8 | 0 | -7 | nt | nt
CC1CN=C(NCc2ccc(F)cc2)S1 (stereo unspecified) | -9 | -7 | -2 | 4 | 37* | -5 | nt | nt
CCCCCc1nc2c(c(=O)c3ccccc3n2C)c(=O)n1C1CCCCCC1 | -8 | -15 | -2 | 46* | 36* | -6 | 16% | 3%
COc1ccc(CN2CCN(c3ccccc3)CC2)c(C)c1C | -6 | -19 | 10 | 65* | 63* | -27 | 7% | 18%
Cc1ccccc1N1CCN(Cc2ccc3c(c2)OCO3)CC1 | -9 | -21 | 2 | 83* | 26 | -31 | -7% | 6%
c1ccc(CCN2CCC(N3CCN(c4ccccc4)CC3)CC2)cc1 | 3 | -21 | ? | 72* | 74* | -4 | ? | ?
CN(C)c1ccc(C2CC2N)cc1 (stereo unspecified) | 22 | nt | nt | nt | nt | nt | nt | nt
Cc1cc(C[N+](C)(C)C)oc1C | 12 | nt | nt | nt | nt | nt | nt | nt
COC(=O)C1=C(c2ccc(OCc3ccccc3)cc2)C[C@@H]2CC[C@H]1N2C(=O)NCc1ccc(F)cc1 | -11 | nt | -9 | nt | nt | -6 | nt | nt
CCCC(=O)c1cn(Cc2ccc(C#N)cc2)c2ccccc12 | 0 | nt | nt | nt | nt | nt | nt | nt
COC(=O)C1=C(c2ccc(-c3ccccc3)c(F)c2)C[C@@H]2CC[C@H]1N2C(=O)NCCO | 4 | -2 | -2 | 4 | 0 | -12 | -2% | 2%
CCCOC(=O)c1ccccc1C(=O)OCCC | -4 | 7 | 8 | -5 | -1 | -8 | -8% | -3%
CCc1ccc(CN2CCCC(C(=O)c3sccc3C)C2)o1 (stereo unspecified) | 0 | -28 | -4 | 23 | -1 | -6 | nt | nt
N#C/C=C/C#N | -6 | 5 | 2 | 3 | 0 | -1 | -2% | -5%

Screening results deposited in PubChem by National Center for Advancing Translational Sciences (NCATS).
